Over roughly 33,000 sequences, “E-score (-0.5 to 0.5)” has its median near -0.012; the highest 2% begin near 0.29. Shown is part of a subset that was picked to be rich in the highest values.

This test deals with T1, Ybr033w (UniProt P38073).
T1 sequence: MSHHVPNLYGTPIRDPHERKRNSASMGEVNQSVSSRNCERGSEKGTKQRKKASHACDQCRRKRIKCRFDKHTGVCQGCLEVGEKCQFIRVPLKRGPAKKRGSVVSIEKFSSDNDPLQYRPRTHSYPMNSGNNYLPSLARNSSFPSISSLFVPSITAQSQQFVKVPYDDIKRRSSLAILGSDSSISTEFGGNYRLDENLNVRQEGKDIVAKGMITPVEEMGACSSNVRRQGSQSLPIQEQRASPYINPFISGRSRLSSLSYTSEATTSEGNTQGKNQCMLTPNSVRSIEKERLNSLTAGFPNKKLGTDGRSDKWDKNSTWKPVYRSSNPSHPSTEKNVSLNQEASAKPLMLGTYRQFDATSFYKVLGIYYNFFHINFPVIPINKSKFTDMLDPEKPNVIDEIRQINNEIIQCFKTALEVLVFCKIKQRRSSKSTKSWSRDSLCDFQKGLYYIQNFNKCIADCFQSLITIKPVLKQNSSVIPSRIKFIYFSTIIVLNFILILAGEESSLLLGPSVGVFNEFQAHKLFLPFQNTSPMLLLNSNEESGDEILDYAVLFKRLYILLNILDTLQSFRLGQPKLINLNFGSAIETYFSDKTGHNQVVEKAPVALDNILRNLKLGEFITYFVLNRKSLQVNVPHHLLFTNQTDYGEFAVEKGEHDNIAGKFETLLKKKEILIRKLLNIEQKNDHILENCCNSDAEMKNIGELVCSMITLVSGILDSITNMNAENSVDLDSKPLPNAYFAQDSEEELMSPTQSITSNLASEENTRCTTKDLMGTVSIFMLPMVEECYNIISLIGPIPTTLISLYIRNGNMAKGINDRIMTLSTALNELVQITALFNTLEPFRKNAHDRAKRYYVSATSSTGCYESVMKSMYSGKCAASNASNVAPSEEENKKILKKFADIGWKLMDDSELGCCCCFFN
Kind of test: PBM E-score (8-mer binding enrichment) (E-score (-0.5 to 0.5)); higher = stronger / more preferred TF binding. Particulars: protein concentration: 200 nM; construct: GST-full length. In outline:
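Universal all-10-mer Agilent arrays, double-stranded by primer extension on fresh or once-stripped slides, were probed with about 100-200 nM GST-tagged yeast transcription factors made by PURExpress. Fluorescent anti-GST detected bound protein, and masliner normalised the scans. E-scores from the Universal PBM Analysis Suite were given to each ungapped eight-base word pooled with its reverse complement.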
In the case of AATATATG, the “PBM E-score” value was 0.204.

As for ATATTCAA, the “PBM E-score” value turned out to be 0.3.

Turning to ATATAAAT, the “PBM E-score” value turned out to be 0.34.

For the sequence ACAATGCC, the “PBM E-score” value came out at -0.0228.

With GGAACAAC, the “PBM E-score” value came out at 0.454.

As to GATTATTA, the “PBM E-score” value amounted to 0.298.

With CGTTCTAG, the “PBM E-score” value was found to be -0.0499.

In the case of CGGTGAGC, the “PBM E-score” value was determined as -0.26.

Take TGGTCGAA: the “PBM E-score” value stood at -0.209.

In the case of AAAATAAG, the “PBM E-score” value was 0.207.

For the sequence AACAAGAT, the “PBM E-score” value was determined as 0.221.

As to CATTTAAA, the “PBM E-score” value was 0.21.

On to CTCAATGC, for which the “PBM E-score” value stood at -0.0435.

Regarding ATCGACAC, the “PBM E-score” value was determined as -0.0724.

For the sequence CAAAAAAC, the “PBM E-score” value was 0.146.

On to ACAATCTC, for which the “PBM E-score” value was determined as 0.0789.

AATTTCGA: the “PBM E-score” value turned out to be 0.0715.

As for AACAATAC, the “PBM E-score” value was determined as 0.157.

Consider GCAAAACA, for which the “PBM E-score” value was 0.0364.

Turning to AAGATTTC, the “PBM E-score” value turned out to be 0.169.

CGGAATTA: the “PBM E-score” value was found to be 0.407.

Take GATAAGTA: the “PBM E-score” value is 0.205.

Regarding AATTGATA, the “PBM E-score” value was 0.255.

With GATTGTAC, the “PBM E-score” value is 0.0766.

AATGTCAA: the “PBM E-score” value came to 0.00312.

Regarding TGGGATAA, the “PBM E-score” value was 0.123.

Turning to CAATTTCC, the “PBM E-score” value turned out to be 0.195.

For AATCTACG, the “PBM E-score” value is -0.0149.

In the case of AGGGTAAG, the “PBM E-score” value amounted to 0.0154.

Regarding TAGGAGGA, the “PBM E-score” value is 0.0316.

CCGCTCAG: the “PBM E-score” value was -0.111.

As to CAAATATA, the “PBM E-score” value amounted to 0.281.

On to GCTACAAC, for which the “PBM E-score” value came to 0.0399.

With AAATACTT, the “PBM E-score” value was 0.34.

For the sequence CAGTTAAA, the “PBM E-score” value is 0.192.

Values taken from the supplement of paper PMC3334620.
